Screening results (PubChem)
AMPAR-TARP mod: modulators of GluA2-stargazin AMPA receptor complexes, primary screen, cell-based, membrane potential dye. Voltage-dependent calcium channel gamma-2 subunit (Mus musculus) + Glutamate receptor 2 …. HEK293 GluA2+stargazin, membrane potential dye (FDSS), glutamate EC50; hits were called plate by plate, in both directions. calls only at 30 µM. 40,000 compounds, 3.5% hits. AID 1259245, 2017;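 active means any of four per-well response measures lying three or more SD from its plate-wide compound average, in either direction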
GIRK2 act: activators of NPY4-receptor-primed GIRK2 channels, summary, cell-based, HEK293, thallium flux | 34,000 tested, under 10 active | HEK293 GIRK2/NPY4 cells, thallium flux fluorescence | G protein-activated inward rectifier potassium channel 2 (Homo sapiens), P48051 | activation (% efficacy), % for hits at 37.5 µM;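 active means primary screen hit, no activity in plain HEK293 cells, and in GIRK2-only cells above 5% efficacy rising with concentration; inactive means the rest, including fluorescent compounds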;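 further: efficacy is normalized control-subtracted fluorescence 15 s after thallium addition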
Each line names hits and unclear results; the compound was inactive in the other large screens. This excerpt belongs to a sample that is enriched for hits.

Cc1ccccc1-c1ccc(SCC(=O)NCc2ccc3c(c2)OCO3)nn1	AMPAR-TARP mod active
Cc1cc(C)c(S(=O)(=O)N(C)c2c(C)cccc2C)cc1N(C)S(=O)(=O)c1ccccc1	none (no result: GIRK2 act)
Cc1cc([N+](=O)[O-])ccc1NC(=O)c1ccc(=O)n(Cc2cccc(C(F)(F)F)c2)c1	AMPAR-TARP mod active
CCOc1ccc2ccccc2c1C(=O)NCC(C)(O)c1ccccc1 (stereo not drawn)	none (no result: AMPAR-TARP mod)
COc1ccc(CCC(=O)N2CCN(c3nccn3-c3cccc(Cl)c3)CC2)cc1	none
O=C(Nc1ccc2c(c1)CN(C(=O)c1ccco1)CC2)c1ccc2nsnc2c1	AMPAR-TARP mod active
O=C(C1CCCC1)N1CCN(Cc2nc(-c3ccco3)cs2)CC1	none (no result: GIRK2 act)
COc1ccc(NC(=O)Cn2c(C)cc(C)c(-c3nc(-c4ccc(Cl)cc4)no3)c2=O)cc1	none (no result: GIRK2 act)
COc1ccc(CC(=O)Nc2nnc(-c3cc(OC)cc(OC)c3)o2)cc1	none (no result: GIRK2 act)
COCCNC(=O)Cn1nc2c(c1NC(=O)c1cc3ccccc3oc1=O)CSC2	none
COc1ccc(C2(CNC(=O)c3ccc(OC)c(OC)c3)CCCC2)cc1	none (no result: GIRK2 act)
Cc1ccc([N+](=O)[O-])cc1NC(=O)c1ccc(=O)n(Cc2cccc(C(F)(F)F)c2)c1	none
O=C(NC12CC3CC(CC(C3)C1)C2)N1CCC(c2cccs2)CC1	AMPAR-TARP mod active
COc1ccc(CNC(=O)NC2CNC(=O)C2)cc1OC (stereo not drawn)	none (no result: AMPAR-TARP mod)
O=S(=O)(Nc1ccc(Br)cc1)N1CCCCCC1	AMPAR-TARP mod active (no result: GIRK2 act)
COCC(=O)N1CCCc2ccc(NC(=O)c3cn(C)nc3OC)cc21	none
COc1ccccc1-n1c(C)cn2c3c(=O)n(CC(=O)OCc4ccccc4)c(=O)n(C)c3nc12	none (no result: GIRK2 act)
CCOc1cccc2sc(NC(=O)c3ccnn3C)nc12	none (no result: GIRK2 act)
C=CCN1C(=O)SC(CC(=O)Nc2ccc([N+](=O)[O-])cc2)C1=O (stereo not drawn)	AMPAR-TARP mod active
Cc1cccc(N(C)S(=O)(=O)c2cc(N(C)S(=O)(=O)c3ccccc3)c(C)cc2C)c1	none (no result: GIRK2 act)
Cc1cccn2c(=O)c(/C=N/Nc3ccc(C(=O)O)cc3)c(N3CCCC3)nc12	none (no result: GIRK2 act)
Cn1cc(NC(=O)Nc2ccccc2)c2ccccc21	none (no result: GIRK2 act)
O=C(Nc1cccnc1)c1ccc(S(=O)(=O)NC2CCCC2)cc1	none
Cc1ccc2nc(N(CCN3CCOCC3)C(=O)c3ccc([N+](=O)[O-])o3)sc2c1	AMPAR-TARP mod active (no result: GIRK2 act)
COc1ccc(S(=O)(=O)N2CCN(c3ccc(N4CCCCC4C)nn3)CC2)c(OC)c1OC (stereo not drawn)	none
CSc1ccccc1CN1CCC(CNC(=O)c2ccccn2)CC1	AMPAR-TARP mod active
CN1C2=C(C(=O)CC(C)(C)C2)C(c2cc(Br)ccc2O)C2=C1CC(C)(C)CC2=O	AMPAR-TARP mod active (no result: GIRK2 act)
Cc1nc(NCCNC(=O)c2ccc(F)cc2Cl)cc(-n2ccnc2C)n1	none
COc1ccccc1S(=O)(=O)N1CCC(OC)CC1	none (no result: GIRK2 act)
O=C1CCCC(=O)N1CCS(=O)(=O)NCC1(c2cccs2)CC1	none
O=C(NCc1ccsc1)C1CCCCC1	AMPAR-TARP mod active
CCOC(=O)Nc1ccc2c(c1)NC(=O)C(C)(C)CO2	none
CC(C)CCNC(=O)Cc1cc(-c2ccc(Cl)cc2)on1	none
O=S(=O)(NCC1COC2(CCCCC2)O1)c1ccc(Cl)cc1 (stereo not drawn)	AMPAR-TARP mod active
CC(C)(C)n1ncc2c(=O)n(NC(=O)C(c3ccccc3)c3ccccc3)cnc21	none
CS(=O)(=O)c1ccc(CC(=O)Nc2nc(-c3ccc(Oc4ccccc4)cc3)cs2)cc1	none (no result: GIRK2 act)
O=S(=O)(Cc1ccccc1)N1CCN(Cc2nnnn2-c2cccc(F)c2)CC1	none
Cc1c(C)c(C)c(S(=O)(=O)NCCC(O)c2ccco2)c(C)c1C (stereo not drawn)	AMPAR-TARP mod active
Cc1ccc(NC(=O)c2cc(-c3cccs3)nc3c2c(C)nn3C2CCS(=O)(=O)C2)cc1 (stereo not drawn)	AMPAR-TARP mod active
O=C(Nc1cc(-c2ccco2)nn1-c1nc2c(c(=O)[nH]1)CCC2)C1CC1	AMPAR-TARP mod active
COCCN(CCOC)C(=O)C(=O)c1cn(CC(=O)N2CCOCC2)c2ccccc12	none (no result: GIRK2 act)
COc1ccc(C(=O)N2CCc3cc(S(=O)(=O)NC4CCCC4)ccc32)cc1OC	none
O=C(Nc1ccc(F)c(F)c1)c1ccc(=O)n(Cc2cccc(Cl)c2)c1	AMPAR-TARP mod active
Cc1ccc(-c2c(C)nn3c(NCCN4CCOCC4)cc(C)nc23)cc1	none
CSc1ncccc1C(=O)N1CCC(CNC(=O)c2ccccc2Br)CC1	none
Cc1ccc(NC(=O)C(=O)NCc2ccc(F)cc2)cc1N1CCCC1=O	none
Cn1c(=O)c2c(nc(N=Nc3c(O)[nH]c4ccccc34)n2Cc2ccccc2)n(C)c1=O	none (no result: GIRK2 act)
O=C(NC(c1ccccc1)c1ccccc1)N1CCC(c2cccs2)CC1	none
O=C(NCC(O)c1cccc2ccccc12)c1cc2ccccc2o1 (stereo not drawn)	none
COc1ccc(-c2nnc3ccc(OCCNC(=O)Nc4cccs4)nn23)cc1OC	AMPAR-TARP mod active
COc1ccc(OC)c(-c2ccc(=O)n(CC(=O)Nc3ccc4c(c3)OCCO4)n2)c1	none
CC(C)C(=O)Nc1ccc(SCC(=O)NCc2ccc3c(c2)OCO3)nn1	none
CCc1ccc(Oc2cc(N3CCC(C(=O)NCc4ccccc4F)CC3)ncn2)cc1	AMPAR-TARP mod active
O=C(Nc1ccc(OC(F)(F)F)cc1)c1ccc(S(=O)(=O)NCc2cccs2)o1	AMPAR-TARP mod active
CC(C)c1ccc(S(=O)(=O)N2CCCC(c3nc(-c4cccc(F)c4)no3)C2)cc1 (stereo not drawn)	none
CCOC(=O)CCC(=O)N1CCC(c2nnc(-c3ccc(F)cc3)o2)CC1	none
COc1cc(/C=C2\Oc3cc(OC(=O)c4ccccc4F)ccc3C2=O)cc(OC)c1OC	AMPAR-TARP mod active (no result: GIRK2 act)
O=C(c1cccs1)N1CCC(c2nnc(-c3ccc(F)cc3)o2)CC1	none
COc1ccc(C(=O)NCCOc2cc(C)cc(C)c2)c(OC)c1	AMPAR-TARP mod active
CC(C)(C)c1ccc(C(=O)Nn2cnc3c(cnn3-c3ccccc3)c2=O)cc1	none
CCOc1ccc(Nc2nc(C)c([N+](=O)[O-])c(N3CCCCC3)n2)cc1	none
COc1ccc(OC)c(S(=O)(=O)Nc2ccc3c(c2)N(S(=O)(=O)c2ccccc2)CCC3)c1	AMPAR-TARP mod active (no result: GIRK2 act)
O=C(NCc1ccccc1Cl)C(=O)NCC1CCN(C(=O)COc2ccccc2)CC1	none
O=C(c1ccc(Br)o1)N(C(=O)N1CCCCC1)c1cccc(Cl)c1	none
O=C(CCc1csc(NC(=O)c2ccc(F)cc2)n1)NCC1CCCCC1	none
CS(=O)(=O)N1CCC(Cn2c(C(F)(F)F)nc3ccccc32)CC1	none
CN(C)CCNC(=O)C(=O)NCCC(O)c1ccco1 (stereo not drawn)	none
Cn1nccc1C(=O)N(Cc1ccccc1)c1nc2ccccc2s1	none (no result: AMPAR-TARP mod)
O=C(NCCc1ccsc1)C(=O)NCc1ccc(Cl)cc1	none (no result: AMPAR-TARP mod)
COc1nn(C)cc1C(=O)Nc1ccc2c(c1)N(C(=O)C1CC1)CC2	AMPAR-TARP mod active
CSc1ncccc1C(=O)N1CCC(CNC(=O)c2cc(Cl)cc(Cl)c2)CC1	none
CC(O)CNc1nc2c(c(=O)[nH]c(=O)n2C)n1CC(O)COc1ccc(Cl)cc1 (stereo not drawn)	none (no result: GIRK2 act)
O=S(=O)(NC1(c2nc(-c3cnccn3)no2)CCCCC1)c1ccc(F)c(Cl)c1	AMPAR-TARP mod active
